Among the data in PubChem BioAssay (NCI) are growth values, retold here.

Some test systems named below: NCI-H23 lung; NCI-H226 lung; NCI-H322M lung; HOP-62 NSCLC; NCI-H460 lung; HOP-92 NSCLC; NCI-H522 lung; A549/ATCC NSCLC; 786-0 renal; COLO 205 colon.
Common to all, as to assay: NCI-60 one-dose screen, 48 h (100 = growth as untreated, 0 = no growth, -100 = all killed)
Holding throughout (settings): 10 µM unless noted

This is part of a sample that, as a whole, favours compounds with a hit. Of some 83,000 tested, about 20% had one in any assay.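 Method: cells in 96-well plates; compound added at one concentration; 48 h incubation; percent growth measured; values under 10 scored active.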 Unmarked numbers belong to inactive results. Calls of active or inactive are those of the source.

In the case of `COc1ccc(/C(=C\c2ccc3c(c2)OCO3)C(=O)Nc2nc3ccc(F)cc3s2)cc1OC`, the growth was 93.2% with NCI-H23 lung; 87.1% in the experiment with NCI-H226 lung; 87.3% in the experiment on NCI-H322M lung; 92.8% with HOP-62 NSCLC; 105% with NCI-H460 lung; 93.6% in the experiment with HOP-92 NSCLC. The growth is 94.2% with NCI-H522 lung, 99.7% in the experiment on A549/ATCC NSCLC, 92.1% with 786-0 renal and 106% in the experiment on COLO 205 colon.

As for `Cc1n(Cc2ccc3ccccc3n2)cc[n+]1Cc1ccc2ccccc2c1`, the growth with NCI-H23 lung was 2.01% (active); in the experiment with NCI-H226 lung, 12.7%; in the experiment with NCI-H322M lung, 26%; in the experiment on HOP-62 NSCLC, 13.3%; with NCI-H460 lung it was 10.2%; in the experiment with HOP-92 NSCLC, -6.1% (active). Also, the growth with NCI-H522 lung is 3.95% (active); in the experiment on A549/ATCC NSCLC, 33.5%; in the experiment on 786-0 renal, 63.3%; in the experiment with COLO 205 colon it was -38.4% (active).

For `Cc1cc(C)cc(CCCCCCCCCCCCCCCCCC(=O)O)c1`, the growth in the experiment with NCI-H23 lung is 104%; in the experiment on NCI-H226 lung, 111%; in the experiment on NCI-H322M lung it was 110%; in the experiment on HOP-62 NSCLC, 107%; in the experiment with NCI-H460 lung, 113%; with HOP-92 NSCLC, 116%. Further, the growth was 92% in the experiment on NCI-H522 lung, 96.6% with A549/ATCC NSCLC, 99.5% in the experiment on 786-0 renal and 113% with COLO 205 colon.

Take `COc1ccccc1NC(=O)OCC12COCN1COC2`: the growth is 100% with NCI-H23 lung; 99% with NCI-H226 lung; 107% in the experiment with NCI-H322M lung; 104% with HOP-62 NSCLC; 104% in the experiment with NCI-H460 lung; 105% in the experiment on HOP-92 NSCLC. Further, the growth is 100% with NCI-H522 lung, 92.9% with A549/ATCC NSCLC, 103% with 786-0 renal and 108% with COLO 205 colon.

As to `O=C1/C(=C\c2cccn2Cc2ccc(F)cc2)c2ccccc2N1c1c(Cl)cccc1Cl`, the growth with NCI-H23 lung was 81.1%; in the experiment with NCI-H226 lung it was 64%; with NCI-H322M lung, 69.4%; with HOP-62 NSCLC, 92.1%; in the experiment on NCI-H460 lung it was 87.7%; with HOP-92 NSCLC, 66%. Besides, the growth in the experiment with NCI-H522 lung was 77%; in the experiment on A549/ATCC NSCLC, 69.4%; in the experiment with 786-0 renal, 76.6%; in the experiment on COLO 205 colon, 84.9%.

Regarding `COc1ccc(-n2nc(C(=O)NCC(=O)Nc3nc4cc(OC)ccc4s3)c3ccccc3c2=O)cc1`, the growth with NCI-H23 lung was 19.5%; with NCI-H226 lung, -11.1% (active); in the experiment with NCI-H322M lung, 31.4%; with HOP-62 NSCLC, -78.7% (active); with NCI-H460 lung, 1.04% (active); in the experiment on HOP-92 NSCLC it was -34.9% (active). For the same compound, the growth in the experiment with NCI-H522 lung is -9.83% (active); in the experiment with A549/ATCC NSCLC, 0.477% (active); with 786-0 renal it was 20.4%; in the experiment on COLO 205 colon, 32.7%.

In the case of `CCCCCCCCCCCC1=NC(C)(C)CN1C(C)(C)CO`, the growth with NCI-H23 lung is 59.5%; in the experiment with NCI-H226 lung, 94.8%; in the experiment with NCI-H322M lung it was 92.6%; in the experiment on HOP-62 NSCLC it was 60.4%; in the experiment on NCI-H460 lung, 28.2%; with HOP-92 NSCLC it was 28.7%. Also, the growth is 47.5% in the experiment with NCI-H522 lung, 68.8% in the experiment on A549/ATCC NSCLC, 71.6% with 786-0 renal and -81.4% (active) in the experiment with COLO 205 colon.

In the case of `F`, the growth with NCI-H23 lung is 41.1% [6.87 mM]; in the experiment on NCI-H226 lung, 90.6% [6.87 mM]; in the experiment with NCI-H322M lung, 46.4% [6.87 mM]; in the experiment on HOP-62 NSCLC, 10.7% [6.87 mM]; with NCI-H460 lung it was 45.1% [6.87 mM]; in the experiment on HOP-92 NSCLC, -5.03% [6.87 mM] (active). Further, the growth in the experiment on NCI-H522 lung was 56.8% [6.87 mM]; in the experiment with A549/ATCC NSCLC, 18% [6.87 mM]; in the experiment on 786-0 renal, -1.01% [6.87 mM] (active); with COLO 205 colon, 40.3% [6.87 mM].

`O=C(Nc1ccc(Cl)c(C(F)(F)F)c1)c1ccc(Nc2ccc(Cl)nn2)cc1`: the growth was 48.4% with NCI-H23 lung; 84.2% in the experiment with NCI-H226 lung; 92.9% in the experiment on NCI-H322M lung; 86.1% with HOP-62 NSCLC; 74% with NCI-H460 lung; 82.8% in the experiment with HOP-92 NSCLC. Besides, the growth in the experiment on NCI-H522 lung was 62%; in the experiment on A549/ATCC NSCLC, 44.3%; with 786-0 renal, 50.9%; in the experiment with COLO 205 colon, 81.6%.

Regarding `C#CC[C@@H]1C[C@]2(C)[C@H]3CC=C4[C@H]5[C@@H](C)[C@H](C)CC[C@]5(C(=O)NCCCN5CCN(CCCN)CC5)CC[C@@]4(C)[C@]3(C)CC[C@H]2C(C)(C)[C@H]1OC(C)=O`, the growth in the experiment with NCI-H23 lung was 19.8%; with NCI-H226 lung it was 86.5%; in the experiment on NCI-H322M lung, -48.2% (active); with HOP-62 NSCLC, 58.9%; in the experiment with NCI-H460 lung, -60.7% (active); in the experiment with HOP-92 NSCLC it was -20.5% (active). In addition, the growth in the experiment on NCI-H522 lung was -55.4% (active); in the experiment on A549/ATCC NSCLC it was -23.5% (active); in the experiment with 786-0 renal, -97% (active); in the experiment on COLO 205 colon it was -69.9% (active).

Consider `Cc1ccc(N2C3c4ccccc4N(S(=O)(=O)c4ccc(C)cc4)C2c2ccccc2N3S(=O)(=O)c2ccc(C)cc2)cc1`, for which the growth was 99.9% in the experiment with NCI-H23 lung; 94.3% in the experiment with NCI-H226 lung; 106% in the experiment with NCI-H322M lung; 107% in the experiment with HOP-62 NSCLC; 99.5% with NCI-H460 lung; 101% in the experiment on HOP-92 NSCLC. Besides, the growth with NCI-H522 lung was 106%; in the experiment on A549/ATCC NSCLC it was 97.1%; with 786-0 renal, 112%; in the experiment on COLO 205 colon it was 115%.

As to `C1=C\CCCCN2CC[C@H]3[C@H](CCCC/C=C\CCCN4C[C@@H](CCCCC/1)C[C@@H]3C4)C2`, the growth with NCI-H23 lung is 79.5%; with NCI-H226 lung it was 110%; in the experiment on NCI-H322M lung it was 108%; with HOP-62 NSCLC it was 76.3%; in the experiment on NCI-H460 lung, 51.8%; in the experiment with HOP-92 NSCLC it was 17.6%. In addition, the growth in the experiment with NCI-H522 lung is 47.8%; with A549/ATCC NSCLC, 48.9%; with 786-0 renal, 73.2%; in the experiment with COLO 205 colon, -64.3% (active).

Regarding `CCc1ccc2c(c1)N(CCO)C1=C(C(=O)OC1)C2c1cccc(Br)c1` (stereo not given), the growth in the experiment on NCI-H23 lung was 40.9%; in the experiment on NCI-H226 lung, 39.5%; with NCI-H322M lung, 38.9%; in the experiment with HOP-62 NSCLC it was 31%; in the experiment with NCI-H460 lung, 11.2%; in the experiment with HOP-92 NSCLC it was 75.6%. For the same compound, the growth in the experiment on NCI-H522 lung was -26.3% (active); in the experiment on A549/ATCC NSCLC it was 29.2%; with 786-0 renal, 34.4%; in the experiment on COLO 205 colon, 5.9% (active).

For `COc1ccc(/C(=C\c2cc(OC)c(OC)c(OC)c2)C(=O)N2CCCNCC2)cc1`, the growth with NCI-H23 lung was 104%; in the experiment with NCI-H226 lung, 100%; in the experiment with NCI-H322M lung it was 103%; with HOP-62 NSCLC it was 106%; in the experiment with NCI-H460 lung it was 110%; with HOP-92 NSCLC it was 102%. For the same compound, the growth in the experiment with NCI-H522 lung was 100%; in the experiment on A549/ATCC NSCLC, 105%; in the experiment on 786-0 renal it was 111%; with COLO 205 colon, 110%.
